The text below walks through data of PubChem BioAssay.

Experiment [1] can be described thus: anti-His antibody binders, primary screen, artefact control for SMM control protein annotation, biochemical, small-molecule microarray, 635 nm fluorescence (AID 1128).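 Further: score merges feature fluorescence with signal-to-noise for each printed compound spot.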 As to conditions: anti-His Alexa647 antibody binding, higher = more signal.
Experiment [2] relates to Human papillomavirus type 1a E7 protein (residues 1-88). Briefly: HPV1a E7 small-molecule binders, primary screen, biochemical, small-molecule microarray, residues 1-88, 635 nm (AID 1129). As to conditions: small-molecule microarray binding, fluorescence 635 nm; higher = more signal.
The target in experiment [3] is Focal adhesion kinase 1 (Homo sapiens) (UniProt Q05397). Briefly: small-molecule microarray binders of FAK, primary screen, biochemical, 635/667 nm fluorescence, BSA, DTT (AID 1130).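 Further: composite of spot emission at 667 nm and signal to noise over triplicate slides.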 As to conditions: PTK2 binding, 635 nm fluorescence, higher = more signal.
Focal adhesion kinase 1 (Homo sapiens), sequence (Q05397 whole entry, looked up): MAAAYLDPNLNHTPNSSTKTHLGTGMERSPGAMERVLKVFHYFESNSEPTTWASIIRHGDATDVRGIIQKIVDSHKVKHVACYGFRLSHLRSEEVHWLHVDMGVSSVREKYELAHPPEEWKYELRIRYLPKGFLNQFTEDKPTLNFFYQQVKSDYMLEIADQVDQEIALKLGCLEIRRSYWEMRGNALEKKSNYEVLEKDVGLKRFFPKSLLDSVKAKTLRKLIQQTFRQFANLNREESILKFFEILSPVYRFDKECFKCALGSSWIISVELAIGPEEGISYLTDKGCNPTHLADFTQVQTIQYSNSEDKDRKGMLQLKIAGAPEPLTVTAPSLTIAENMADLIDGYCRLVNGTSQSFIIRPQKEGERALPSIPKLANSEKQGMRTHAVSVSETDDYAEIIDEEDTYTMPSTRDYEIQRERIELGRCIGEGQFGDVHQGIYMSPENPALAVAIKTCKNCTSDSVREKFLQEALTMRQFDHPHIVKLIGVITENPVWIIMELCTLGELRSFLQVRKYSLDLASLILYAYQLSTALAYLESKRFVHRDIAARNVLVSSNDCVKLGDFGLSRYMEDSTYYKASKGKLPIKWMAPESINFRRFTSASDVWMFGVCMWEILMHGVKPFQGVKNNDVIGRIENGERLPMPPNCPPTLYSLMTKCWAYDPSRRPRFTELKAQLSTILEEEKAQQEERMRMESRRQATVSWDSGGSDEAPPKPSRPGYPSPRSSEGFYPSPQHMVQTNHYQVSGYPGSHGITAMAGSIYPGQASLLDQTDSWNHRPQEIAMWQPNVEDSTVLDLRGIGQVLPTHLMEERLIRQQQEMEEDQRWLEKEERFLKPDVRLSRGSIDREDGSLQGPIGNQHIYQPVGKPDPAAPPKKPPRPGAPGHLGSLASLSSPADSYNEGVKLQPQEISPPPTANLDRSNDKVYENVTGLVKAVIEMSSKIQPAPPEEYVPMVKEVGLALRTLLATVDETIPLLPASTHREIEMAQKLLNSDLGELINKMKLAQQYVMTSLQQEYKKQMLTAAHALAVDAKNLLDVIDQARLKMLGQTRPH
Experiment [4] concerns Fibrinogen (Alexa647-labelled). Briefly: fibrinogen binders on compound microarrays, profiling panel, artefact control for SMM control-protein annotation, biochemical, small-molecule microarray, 635/667 nm fluorescence (AID 1131).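 Further: z-score merges 667 nm fluorescence with per-spot signal-to-noise over triplicate slides.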 As to conditions: fibrinogen-A647 binding fluorescence, higher = more signal.
In experiment [5] the target is Follistatin (Homo sapiens) (UniProt P19883). Briefly: follistatin binders on small-molecule microarrays, primary screen, biochemical, small-molecule microarray, 635/667 nm fluorescence (AID 1132). Conditions: FST binding, 635 nm fluorescence, higher = more signal.
Follistatin (Homo sapiens), sequence (P19883 whole entry, looked up): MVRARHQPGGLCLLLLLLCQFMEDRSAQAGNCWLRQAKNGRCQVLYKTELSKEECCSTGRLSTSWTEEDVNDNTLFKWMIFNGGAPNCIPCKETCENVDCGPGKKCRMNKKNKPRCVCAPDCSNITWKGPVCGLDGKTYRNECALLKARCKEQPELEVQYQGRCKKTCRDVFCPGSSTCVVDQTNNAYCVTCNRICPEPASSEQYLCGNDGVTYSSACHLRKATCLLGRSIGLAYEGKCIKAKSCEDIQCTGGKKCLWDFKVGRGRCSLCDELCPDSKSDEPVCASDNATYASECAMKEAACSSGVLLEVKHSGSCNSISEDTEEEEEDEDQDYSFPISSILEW
For experiment [6], the target named is Fibroblast growth factor 2 (Homo sapiens) (UniProt P09038). Briefly: FGF2 binders on small-molecule microarrays, primary screen, biochemical, small-molecule microarray, 635/667 nm fluorescence (AID 1133). As to conditions: small-molecule microarray binding, FGF2, fluorescence 635/667; higher = more signal.
Fibroblast growth factor 2 (Homo sapiens), sequence (P09038 whole entry, looked up): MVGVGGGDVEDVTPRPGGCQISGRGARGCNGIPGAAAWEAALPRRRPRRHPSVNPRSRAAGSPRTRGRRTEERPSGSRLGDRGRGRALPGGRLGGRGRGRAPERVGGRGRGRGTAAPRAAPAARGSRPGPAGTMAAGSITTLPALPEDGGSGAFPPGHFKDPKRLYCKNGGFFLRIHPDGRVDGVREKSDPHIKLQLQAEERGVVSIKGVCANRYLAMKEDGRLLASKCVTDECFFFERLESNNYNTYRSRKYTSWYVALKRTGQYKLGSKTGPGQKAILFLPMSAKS
Experiment [7] can be described thus: mitochondrial membrane potential change in A549 cells, profiling panel, cell-based, JC-1 fluorescence, basal, 24 h, 100 nL (AID 1138).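 Further: A549 lung adenocarcinoma cells under basal conditions with no added stimulus; test concentration not given here.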 As to conditions: higher = more signal.
The subject of another experiment is Lefty1. Briefly: Lefty1 binders on small-molecule microarrays, primary screen, biochemical, small-molecule microarray, 635/667 nm fluorescence (AID 1139). Conditions: small-molecule microarray binding, fluorescence 635/667; higher = more signal.
In experiment [8] the test system is wheat germ agglutinin (Triticum aestivum), Alexa647-labelled. Briefly: wheat germ agglutinin binders on compound microarrays, profiling panel, artefact control for SMM control-protein annotation, biochemical, small-molecule microarray, 635/667 nm fluorescence (AID 1140).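 Further: score merges 667 nm feature emission with signal to noise over triplicate slides.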 Conditions: WGA-A647 binding, 635 nm fluorescence, higher = more signal.
The target of experiment [9] is Luciferin 4-monooxygenase (Photinus pyralis) (UniProt P08659). The experiment in a line: firefly luciferase enzyme inhibitors, primary screen, biochemical, luminescence, purified enzyme, 2006 set (AID 1141).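 Further: cell-free assay with purified firefly luciferase at 100 ng per well in PBS; test concentration not given here.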 As to conditions: SteadyGlo luminescence, 30 min, higher = more signal, called active from +8 up or from −8 down.
Luciferin 4-monooxygenase (Photinus pyralis), sequence (P08659 whole entry, looked up): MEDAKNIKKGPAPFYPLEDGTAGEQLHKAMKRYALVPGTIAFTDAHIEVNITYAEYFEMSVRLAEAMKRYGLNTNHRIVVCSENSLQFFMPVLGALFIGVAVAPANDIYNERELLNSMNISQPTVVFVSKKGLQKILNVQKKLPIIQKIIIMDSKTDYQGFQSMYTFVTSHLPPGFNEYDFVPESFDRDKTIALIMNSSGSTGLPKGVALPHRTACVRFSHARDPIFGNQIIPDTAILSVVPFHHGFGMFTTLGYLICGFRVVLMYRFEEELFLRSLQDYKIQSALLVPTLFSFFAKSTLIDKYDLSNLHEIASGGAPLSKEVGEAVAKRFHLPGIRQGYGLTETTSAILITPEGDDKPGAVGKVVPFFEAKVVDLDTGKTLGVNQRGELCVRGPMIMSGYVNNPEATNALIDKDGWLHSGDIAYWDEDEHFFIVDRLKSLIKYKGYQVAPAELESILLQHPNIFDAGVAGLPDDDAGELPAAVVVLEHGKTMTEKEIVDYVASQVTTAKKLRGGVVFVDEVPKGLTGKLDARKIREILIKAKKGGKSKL
For experiment [10], the system named is Wnt5a (protein binding on small-molecule microarray). The experiment in a line: Wnt5a binders on small-molecule microarray, primary screen, biophysical, 635/667 nm fluorescence (AID 1142).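 Further: fluorescence read at 667 nm with signal to noise per printed feature.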 As to conditions: 635 nm fluorescence, higher = more signal.
Experiment [11] can be described thus: cell viability in Huh7 cells, primary screen, cytotoxicity control for HCV replication inhibitor project, CellTiter-Glo luminescence, basal, 48 h (AID 1143).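 Further: Huh7 hepatoma cells carrying a hepatitis C replication reporter with no stimulus; test concentration not given here.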 Conditions: Huh7 HCV replicon, higher = more signal, called active from +8 up or from −8 down.
A short description of experiment [12]: P. aeruginosa biofilm formation inhibitors, primary screen, PAO1 strain, BacTiter-Glo luminescence, LB-PBS (AID 1144). As to conditions: 12 h, higher = more signal.
The nature of experiment [13]: CREB reporter modulators without forskolin, primary screen, cell-based, PC12, CRE-LacZ reporter, unstimulated (AID 1145). Conditions: no forskolin, luminescence, 4.5 h, higher = more signal, called active from +8 up or from −8 down.
Experiment [14] is described as follows: CREB reporter modulators under forskolin, primary screen, cell-based, PC12, CRE-LacZ reporter, forskolin-stimulated (AID 1146).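 Further: PC12 cells with 6xCRE LacZ reporter stimulated by forskolin 10 µM; beta-galactosidase reporter signal reflecting CREB driven transcription.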 Conditions: luminescence, 4.5 h, higher = more signal, called active from +8 up or from −8 down.
The target in experiment [15] is Streptavidin (Streptomyces avidinii) (UniProt P22629). Briefly: streptavidin binders on small-molecule microarray, primary screen, artefact control for SMM compound annotation, biophysical, 635/667 nm fluorescence (AID 1147).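 Further: signal reflects streptavidin binding to arrayed compounds as a control protein.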 As to conditions: streptavidin binding, higher = more signal.
Streptavidin (Streptomyces avidinii), sequence (P22629 whole entry, looked up): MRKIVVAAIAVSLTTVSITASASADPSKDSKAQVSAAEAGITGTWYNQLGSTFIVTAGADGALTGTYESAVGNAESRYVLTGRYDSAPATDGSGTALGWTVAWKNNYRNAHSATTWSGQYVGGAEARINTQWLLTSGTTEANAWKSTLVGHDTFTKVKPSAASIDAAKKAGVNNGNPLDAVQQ
Experiment [16] in a line: small-molecule binders of probe aInhba, primary screen, biochemical, small-molecule microarray, 635/667 nm fluorescence (AID 1148).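 Further: score merges 667nm spot fluorescence with signal-to-noise for antibody binding to printed compounds.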 Conditions: higher = more signal.
The target of experiment [17] is Torsin-1A (Homo sapiens) (UniProt O14656). The experiment in a line: torsin A binders from cell lysate, primary screen, small-molecule microarray, wild-type, 635/667 nm (AID 1149). Conditions: COS7 hTOR1A-WT lysate, 635 nm fluorescence, higher = more signal.
Torsin-1A (Homo sapiens), sequence (O14656 whole entry, looked up): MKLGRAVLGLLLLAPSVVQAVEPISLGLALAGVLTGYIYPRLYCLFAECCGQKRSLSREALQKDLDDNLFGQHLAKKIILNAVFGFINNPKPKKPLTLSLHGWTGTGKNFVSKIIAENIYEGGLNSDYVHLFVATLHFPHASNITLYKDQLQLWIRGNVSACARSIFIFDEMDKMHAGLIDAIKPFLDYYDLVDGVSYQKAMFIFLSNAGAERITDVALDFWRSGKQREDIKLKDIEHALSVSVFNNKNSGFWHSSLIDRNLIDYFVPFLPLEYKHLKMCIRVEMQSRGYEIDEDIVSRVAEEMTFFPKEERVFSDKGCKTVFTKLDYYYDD
The target is the same in experiment [18]. Briefly: small-molecule binders of mutant TOR1A in lysate, primary screen, cell lysate, small-molecule microarray, COS7 lysate, 635/667 nm fluorescence (AID 1150).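 Further: score pools 667 nm emission and signal to noise measuring lysate protein binding.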 As to conditions: COS7 hTOR1A mutant lysate, 635 nm fluorescence, higher = more signal.
The subject of experiment [19] is Sonic hedgehog protein (Shh). The experiment in a line: small-molecule binders of Shh protein, primary screen, biochemical, small-molecule microarray, 635/667 nm fluorescence (AID 1151).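 Further: Shh protein binding to compounds spotted on small-molecule microarray slides; score combines spot fluorescence intensity with signal-to-noise across triplicate slides.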 Conditions: small-molecule microarray binding, 635 nm fluorescence; higher = more signal.

Calls of active or inactive are those of the source. Unless noted, how the calls were made is not given here.

For `COc1ccc([Si](C)(C)[C@H]2[C@H](CCn3cc([C@H](O)c4ccccc4)nn3)O[C@@]3(C(=O)N(C)c4c(Br)cc(C)cc43)[C@@H]2C)cc1`, the composite z-score was 0.523 in experiment [1]; -0.212 in experiment [2]; -0.472 in experiment [3]; -0.496 in experiment [4]; 1.5 in experiment [5]; 1.87 in experiment [6]. The composite z-score in the experiment on Lefty1 is 1.37; in experiment [8], 0.343; in experiment [10] it was -0.0472; in experiment [15], -0.124; in experiment [16], -0.208; in the experiment with Torsin-1A (Homo sapiens) [17] it was 0.877. Further, the figures for the composite z-score (with Torsin-1A (Homo sapiens) [18]; in experiment [19]) were 0.19 and 0.964, respectively. Besides, the z-score is 0.134 in experiment [7]; -0.877 (inactive) in [9]; -4.01 (inactive) in experiment [11]; -0.23 (inactive) in experiment [12]; 7.95 (inactive) in experiment [13]; -1.66 (inactive) in [14].
For `[N-]=[N+]=NCc1ccccc1C[C@]1(C(=O)N2CCCCC2)N=C(c2ccc(OCCCO)cc2)O[C@H]1c1ccccc1`, the composite z-score worked out at 0.582 in experiment [1]; 1.1 in experiment [2]; 0.425 in experiment [3]; 0.714 in experiment [4]; 0.351 in [5]; 0.182 in experiment [6]. The composite z-score is -0.599 with Lefty1; 0.762 in experiment [8]; 0.601 in experiment [10]; 0.483 in [15]; -0.0471 in experiment [16]; 0.81 in the experiment with Torsin-1A (Homo sapiens) [17]. Further, the composite z-score with Torsin-1A (Homo sapiens) [18] was 0.139; in [19] it was -0.655. Besides, the z-score is 1.17 in experiment [7]; 0.09 (inactive) in experiment [9]; -5.06 (inactive) in experiment [11]; -0.307 (inactive) in [12]; -0.0017 (inactive) in [13]; -0.964 (inactive) in [14].
Consider `NC(=O)NCC#Cc1ccc2c(c1)[C@]1(C(=O)N2)[C@H](C(=O)N2CCCCCCC2)[C@H]2C(=O)O[C@H](c3ccccc3)[C@H](c3ccccc3)N2[C@@H]1c1ccc(O)cc1`, for which the composite z-score is 0.0328 in experiment [1]; 1.01 in [2]; 0.568 in [3]; 0.879 in [4]; 1.52 in [5]; 1.15 in [6]. Further, the composite z-score in the experiment on Lefty1 came out at 0.784; in experiment [8], 1.15; in experiment [10] it was 0.399; in experiment [15] it was 1.05; in [16], 1.51; with Torsin-1A (Homo sapiens) [17], 0.529. In addition, the results for the composite z-score (in the experiment with Torsin-1A (Homo sapiens) [18]; in experiment [19]) were 0.676 and 1.22, respectively. The z-score is -1.16 in experiment [7]; -0.161 (inactive) in experiment [9]; 0.33 (inactive) in experiment [11]; -0.209 (inactive) in experiment [12]; 0.0695 (inactive) in experiment [13]; -0.745 (inactive) in experiment [14].
As for `COCCCNC(=O)[C@@]1(Sc2ccc(C)cc2)CC(=O)N(C2CCCCC2)[C@@H]1c1ccc(CO)cc1I`, the composite z-score in experiment [1] was 1.74; in experiment [2], 1.18; in experiment [3] it was 0.737; in experiment [4] it was 0.922; in [5], 1.09; in experiment [6], 0.659. The composite z-score in the experiment with Lefty1 turned out to be 0.136; in experiment [8], 0.814; in experiment [10] it was 0.0699; in experiment [15] it was 0.404; in [16] it was 0.541; with Torsin-1A (Homo sapiens) [17], 0.0619. The figures for the composite z-score (with Torsin-1A (Homo sapiens) [18]; in experiment [19]) were 0.401 and 0.993, respectively. Also, the z-score is 0.816 in experiment [7]; 0.235 (inactive) in experiment [9]; -1.41 (inactive) in experiment [11]; 0.134 (inactive) in [12]; -0.258 (inactive) in [13]; 1.17 (inactive) in [14].
For the compound `C[N+](C)(C)CCCCCCNC(=O)[C@@H]1C[C@@H]2C(=O)N[C@@H](Cc3ccccc3)C(=O)N2[C@@H]1c1ccc(O)cc1`, the composite z-score was 2.13 in experiment [1]; 1.21 in experiment [2]; -0.371 in [3]; 0.533 in [4]; 1.43 in [5]; 1.65 in experiment [6]. The composite z-score in the experiment with Lefty1 was 1.63; in experiment [8] it was 0.702; in experiment [10], 0.42; in experiment [15] it was -0.0442; in experiment [16], -0.0039; in the experiment with Torsin-1A (Homo sapiens) [17], 1.26. Also, the composite z-score in the experiment with Torsin-1A (Homo sapiens) [18] was 0.984; in experiment [19] it was 2.07. The z-score is -0.247 in experiment [7]; 0.344 (inactive) in experiment [9]; -0.267 (inactive) in [11]; -0.409 (inactive) in experiment [12]; -0.805 (inactive) in experiment [13]; -0.327 (inactive) in experiment [14].
